Where a SMILES comes first, the peptide text is derived from it. Bridges are numbered along the chain shown (N, C = ends). [ ]: non-standard residue; d: D form. The star is where a group is joined. ξ: configuration not given here. ξDab(CH2SO3H) = NC(CCNCS(=O)(=O)O)C(=O)O; Octanoyl(6-Me) = CCC(C)CCCCC(=O)*; Dab = NCC[CH](N)C(=O)O; NHCH2CH2OH = OCCN*; For = O=C*
Molecular target: 6-phosphogluconate dehydrogenase, decarboxylating (Homo sapiens) (UniProt P52209)
Test: 6PGD enzyme inhibitors, primary screen, biochemical, human, recombinant enzyme, NADPH absorbance (AID 1159550)
Settings: recombinant 6PGD, NADPH absorbance 341 nm; at 10 µM; hits give high values;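 active means at least 20% inhibition of 6-phosphogluconate dehydrogenase activity; inactive means the rest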

Chain of 6-phosphogluconate dehydrogenase, decarboxylating (Homo sapiens) (P52209 whole entry, looked up): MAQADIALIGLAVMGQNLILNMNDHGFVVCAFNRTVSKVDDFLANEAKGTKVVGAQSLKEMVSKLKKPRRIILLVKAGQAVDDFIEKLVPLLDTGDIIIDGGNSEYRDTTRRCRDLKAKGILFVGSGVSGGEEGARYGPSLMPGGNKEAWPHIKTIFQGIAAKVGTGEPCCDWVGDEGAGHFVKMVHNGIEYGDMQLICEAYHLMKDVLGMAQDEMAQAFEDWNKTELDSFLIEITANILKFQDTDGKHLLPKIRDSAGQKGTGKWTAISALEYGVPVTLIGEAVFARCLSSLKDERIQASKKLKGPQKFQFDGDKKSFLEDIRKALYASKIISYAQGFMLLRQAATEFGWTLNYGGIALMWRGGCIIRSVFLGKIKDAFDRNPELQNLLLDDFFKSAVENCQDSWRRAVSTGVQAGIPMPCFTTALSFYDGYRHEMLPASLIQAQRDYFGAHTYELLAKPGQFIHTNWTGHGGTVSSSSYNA

inhibition, inactive:
CC1OC(OC2C(O)COC(OC3C(C)OC(OC4C(OC(=O)C56CCC(C)(C)CC5C5=CCC7C8(C)CCC(OC9OC(CO)C(O)C(O)C9O)C(C)(C)C8CCC7(C)C5(C)CC6O)OCC(O)C4O)C(O)C3O)C2O)C(O)C(O)C1O (centres undefined) -33.1%
NC(=O)c1cc[n+](CC2=C(C(=O)O)N3C(=O)[C@H](NC(=O)C(c4ccccc4)S(=O)(=O)[O-])[C@@H]3SC2)cc1 (some centres undefined) -12%
C[C@H]1[C@@H](O)O[C@@H]2OC3(C)CC[C@H]4[C@H](C)CC[C@@H]1[C@@]24OO3 -22.8%
CC(C)C[C@@H](NC(=O)[C@H](C)NC(=O)CNC(=O)[C@@H](NC=O)C(C)C)C(=O)N[C@@H](C)C(=O)N[C@@H](C(=O)N[C@H](C(=O)N[C@H](C(=O)N[C@@H](Cc1c[nH]c2ccccc12)C(=O)N[C@H](CC(C)C)C(=O)N[C@@H](Cc1c[nH]c2ccccc12)C(=O)N[C@H](CC(C)C)C(=O)N[C@@H](Cc1c[nH]c2ccccc12)C(=O)N[C@H](CC(C)C)C(=O)N[C@@H](Cc1c[nH]c2ccccc12)C(=O)NCCO)C(C)C)C(C)C)C(C)C (For-VGA[dL]A[dV]VVW[dL]W[dL]W[dL]W-NHCH2CH2OH) 10.9%
C=CC(C1=CC(=O)C(OC)=C(OC)C1=O)c1ccccc1 (centres undefined) 3.55%
CCC(C)CCCCC(=O)NC(CCNCS(=O)(=O)O)C(=O)NC(C(=O)NC(CCNCS(=O)(=O)O)C(=O)NC1CCNC(=O)C(C(C)O)NC(=O)C(CCNCS(=O)(=O)O)NC(=O)C(CCNCS(=O)(=O)O)NC(=O)C(CC(C)C)NC(=O)C(CC(C)C)NC(=O)C(CCNCS(=O)(=O)O)NC1=O)C(C)O (centres undefined) ({Octanoyl(6-Me)}-[ξDab(CH2SO3H)]T[ξDab(CH2SO3H)][Dab][ξDab(CH2SO3H)]LL[ξDab(CH2SO3H)][ξDab(CH2SO3H)]T; lactam 4-C; configuration not given here) 17.5%
CC(=O)c1ccc(O)c(CC=C(C)C)c1 18.5%
CS(C)(=O)=O 0.728%
CC(=O)OC1CCC2(C)C(=CCC3C2CCC2(C)C(C(C)CCCC(C)C)CCC32)C1 (centres undefined) 13.3%
COC(=O)c1cc(OC)c(=O)c2c(OC)c(OC)ccc2c1 7.65%
CC[C@H](C(=O)[C@@H](C)[C@@H](O)[C@H](C)[C@@H]1O[C@@H]([C@@H](CC)C(=O)O)[C@@H](C)C[C@@H]1C)[C@H]1O[C@]2(C=C[C@@H](O)[C@]3(CC[C@@](C)([C@H]4CC[C@](O)(CC)[C@H](C)O4)O3)O2)[C@H](C)C[C@@H]1C -15.5%
CC(C)C[C@H](NC(=O)OCC1c2ccccc2-c2ccccc21)C(=O)O 2.94%
Cc1cc(=O)c2c(O)c3c(cc2o1)OCC(C)CC3 (centres undefined) 4.57%
CC(=O)OC1CCC2(C)C(CCC3(C)C2CC=C2C4CC(C)(C)CCC4(C)CCC23C)C1(C)C (centres undefined) 3.75%
CC1(C)Oc2ccc3ccc(=O)oc3c2C[C@H]1O 1.49%
COc1cc(O)c2c(=O)cc(-c3ccc(O)cc3)oc2c1 6.18%
NC1(C(=O)O)CCC1 2.05%
CN[C@H]1[C@@H](O[C@@H]2[C@@H](O[C@H]3[C@H](O)[C@@H](O)[C@H](N=C(N)N)[C@@H](O)[C@@H]3N=C(N)N)O[C@H](C)[C@@]2(O)C=O)O[C@H](CO)[C@@H](O)[C@@H]1O 6.7%
COC(=O)C[C@H]1C(C)(C)C(=O)[C@@H]2CC3=C4CC(=O)O[C@@H](c5ccoc5)[C@]4(C)CC[C@@H]3C1(C)C2=O -2.15%
CC1(C)S[C@H]2[C@@H](NC(=O)[C@H](NC(=O)N3CCNC3=O)c3ccccc3)C(=O)N2[C@@H]1C(=O)O 10.5%
CC(=O)O[C@@H]1CC2C(C)(C)C(=O)CC[C@]2(C)C2CC[C@]3(C)C(=CC(=O)O[C@H]3c3ccoc3)[C@@]21C (some centres undefined) 14.2%
CC(=O)O[C@H]1CC[C@]2(C)C(C[C@@H](OC(C)=O)[C@]3(C)C4=CC(=O)OC(c5ccoc5)[C@@]4(C)CCC23)C1(C)C (some centres undefined) 5.97%
C[C@@H]1CC[C@@]2(OC1)O[C@H]1C[C@H]3[C@@H]4CC=C5C[C@@H](O)CC[C@]5(C)[C@H]4CC[C@]3(C)[C@H]1[C@@H]2C 10.6%
CC(=O)O[C@H]1CC[C@]2(C)[C@H]3C(=O)C=C4[C@@H]5[C@@H](C)[C@H](C)CC[C@]5(C(=O)O)CC[C@@]4(C)[C@]3(C)CC[C@H]2C1(C)C 4.87%
C[C@H](CCC(=O)O)C1CC[C@H]2[C@@H]3CC[C@H]4C[C@H](O)CC[C@]4(C)[C@H]3C[C@H](O)[C@]12C (some centres undefined) -1.43%
CC[C@H]1OC(=O)[C@H](C)[C@@H](O[C@H]2C[C@@](C)(OC)[C@@H](O)[C@H](C)O2)[C@H](C)[C@@H](O[C@@H]2O[C@H](C)C[C@H](N(C)C)[C@H]2O)[C@](C)(O)C[C@@H](C)[C@@H]2NC(COCCOC)O[C@H]([C@H]2C)[C@]1(C)O (some centres undefined) 5.47%
CC(=O)O[C@H]1CC[C@]2(C)[C@H]3CC=C4[C@@H]5CC(C)(C)CC[C@]5(C(=O)O)CC[C@@]4(C)[C@]3(C)CC[C@H]2C1(C)C -0.817%
CCOC(=O)c1c(C)cc(O)c(C)c1O -2.48%
CCOc1ccc(C(=O)c2cc(O)c(OC)c(OC)c2O)cc1 0.271%
Oc1ccc2c(c1)OC(c1ccc(O)c(O)c1)C(O)C2 (centres undefined) 6.96%
C=C1C(=O)OC2C[C@]3(C)[C@H](C(C)=CC[C@@H]3O)[C@@H](O)C12 (some centres undefined) 18.1%
CCOC(=O)C(=O)C1(C(=O)OCC)Oc2cc(OC)cc(OC)c2C(=O)C1c1ccccc1 (centres undefined) 14.2%
OC[C@@H](O)C(O)[C@H](O)CO -0.48%
CC(=O)Oc1cc2c(c(C)c1OC(C)=O)CC=C1[C@@]2(C)CC[C@@]2(C)[C@@H]3C[C@](C)(C(=O)O)CC[C@]3(C)CC[C@]12C 0.972%
COC(=O)C[C@H]1C(C)(C)[C@H](O)[C@@H]2CC3=C4CC(O)O[C@@H](c5ccoc5)[C@@]4(C)CCC3[C@]1(C)C2=O (some centres undefined) -7.8%
CC(=O)N[C@H]1[C@H]([C@H](O)[C@H](O)CO)O[C@](O)(C(=O)O)C[C@@H]1O -6.71%
C1CCN2CC3CC(CN4CCCCC34)C2C1 (centres undefined) 12.3%
C=CC(C)(CCC1C(=C)CC(OC(C)=O)C2C(C)(C)CCCC12C)OC(C)=O (centres undefined) 11.4%
CC1(C)C(=O)C2OC2C2(C)C1CC(=O)C1(C)C2CCC2(C)C(c3ccoc3)OC(=O)C3OC321 (centres undefined) 2.22%
